High-throughput results deposited in PubChem BioAssay by several laboratories.
Cardiac RTF inh = cardiac RTF calcium desensitization | IANBD-labeled cardiac RTF, Ca2+ fluorescence | inhibition, % at 7.15 µM | hit rate 0.12% among 340,000 | AID 493244;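 active = inhibition above the mean inhibition of all tested compounds plus 3 SD, cut at about 17% in these data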;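 also: assay run at fixed EC70 calcium of 1.6 mM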
CRFR2-BP antag = CRF-BP/CRF-R2 complex antagonism | hit rate 0.59% among 350,000 | inhibition, % at 11.8 µM | AID 588475 | HEK293 CRF-R2/CRF-BP, CRF-induced calcium fluorescence;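 active = inhibition of the ligand-induced calcium signal above about 50% at the single tested concentration, limit read from the data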
CRFR2-BP ag = agonists of human CRF-binding protein/CRF-R2 receptor complex. HEK293 CRF-R2/CRF-BP, calcium dye fluorescence (FLIPR); percent of saturating CRF peptide response. activation, % at 13.2 µM. hit rate 0.46% among 350,000;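 active = activation of at least 50%, plus an integration ratio under a set limit after plate pattern correction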;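 also: plate controls were neutral control wells without compound for no effect and CRF at EC100 for full effect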
IDE inh = inhibits human insulin-degrading enzyme in HEK cells. FAbetaB cleavage, fluorescence polarization. inhibition, % at 5.59 µM. hit rate 0.41% among 320,000. AID 434962;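 active = percent inhibition above the average of all tested compounds plus 3 SD, set per screening campaign, cut at about 16% in these data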;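 also: IDE supplied by intact live HEK cells; FP after avidin binding of uncleaved biotin substrate so inhibition keeps polarization high; 0% = DMSO wells and 100% = 60 µM reference IDE inhibitor Ii1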
Target sequence (P14735 whole entry, looked up): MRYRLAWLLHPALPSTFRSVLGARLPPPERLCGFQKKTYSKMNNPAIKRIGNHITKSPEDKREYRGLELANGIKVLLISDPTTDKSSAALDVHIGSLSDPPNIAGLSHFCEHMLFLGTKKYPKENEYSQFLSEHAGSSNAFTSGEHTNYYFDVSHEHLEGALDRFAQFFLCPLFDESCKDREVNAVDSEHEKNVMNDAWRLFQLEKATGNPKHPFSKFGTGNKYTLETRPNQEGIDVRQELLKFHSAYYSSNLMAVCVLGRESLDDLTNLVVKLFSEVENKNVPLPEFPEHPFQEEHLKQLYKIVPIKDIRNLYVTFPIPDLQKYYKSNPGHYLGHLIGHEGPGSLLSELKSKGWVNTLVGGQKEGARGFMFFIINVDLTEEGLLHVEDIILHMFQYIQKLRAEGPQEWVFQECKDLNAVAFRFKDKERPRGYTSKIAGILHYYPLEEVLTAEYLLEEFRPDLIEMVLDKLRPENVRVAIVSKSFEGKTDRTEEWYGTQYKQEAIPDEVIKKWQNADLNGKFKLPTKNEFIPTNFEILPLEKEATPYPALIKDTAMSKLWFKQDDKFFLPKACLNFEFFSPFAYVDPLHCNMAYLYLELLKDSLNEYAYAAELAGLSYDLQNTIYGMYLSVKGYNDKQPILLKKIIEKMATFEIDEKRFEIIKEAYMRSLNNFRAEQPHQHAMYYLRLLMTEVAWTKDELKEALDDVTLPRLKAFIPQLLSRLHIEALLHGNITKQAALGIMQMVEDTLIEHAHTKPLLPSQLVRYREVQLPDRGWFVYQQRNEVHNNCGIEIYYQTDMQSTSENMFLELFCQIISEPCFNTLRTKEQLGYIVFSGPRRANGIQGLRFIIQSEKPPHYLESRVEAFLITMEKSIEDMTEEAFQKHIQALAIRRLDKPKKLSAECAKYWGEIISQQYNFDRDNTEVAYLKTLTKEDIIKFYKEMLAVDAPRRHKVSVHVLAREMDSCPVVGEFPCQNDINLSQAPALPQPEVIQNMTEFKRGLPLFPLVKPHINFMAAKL
IDE cell activ = IDE (human) activation, cell-based; P14735; HEK cells, FAbeta-B cleavage, fluorescence polarization; 0% vehicle, 100% cell-free pure enzyme wells; activation, % at 5.96 µM; hit rate 0.073% among 340,000;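 active = activation above the mean of all tested compounds plus 3 SD, set per screening campaign, cut at about 17% in these data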
cardiac RTF act = increases calcium sensitivity of human cardiac regulated thin filaments; P19429+P45379; IANBD-labeled TnC RTF fluorescence at EC20 calcium; 0% EC20 calcium, 100% full calcium; activation, % at 7.2 µM; hit rate 0.24% among 340,000;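 active = activation above the mean over all tested compounds plus 3 SD, cut at about 30% in these data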;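 also: rise in fluorescence read as greater calcium sensitivity of cardiac thin filaments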
* marks the source's active call; other numbers are inactive results; . = no result given; ! = not confirmed by another sample. This is a sample that favours compounds with a hit; in the whole collection about 1.5% have one here.

SMILES | Cardiac RTF inh | CRFR2-BP antag | CRFR2-BP ag | IDE inh | IDE cell activ | cardiac RTF act
Nc1c2c(nc3ccn(Cc4ccccc4)c(=O)c13)CCC2 | -24 | -7 | 0 | 6 | 0 | -4
Cc1nc2ccc(NS(=O)(=O)c3ccc(C)c(C)c3)cc2s1 | -22 | 78* | -3 | 1 | -2 | 6
CN(CCOC(=O)c1ccc2c(c1)OCO2)C(C)(C)C | -9 | 5 | -3 | -1 | 2 | 3
O=C(NCc1cccc(Cl)c1)C1CCC(=O)N(CC2CCCCC2)C1 (stereo unspecified) | -6 | 86* | -4 | -5 | 2 | -1
Cc1ccc(C(=O)NNC(=O)c2ccco2)cc1 | -27 | 9 | -1 | 2 | 2 | 7
CCCN1C(=O)/C(=C/c2c(NCCCOCC)nc3c(C)cccn3c2=O)SC1=S | -7 | -173 | 113* | . | 2 | 4
Cc1cc(C(=O)NNC(=O)Cc2ccc(Cl)cc2)c(C)o1 | 7 | 1 | 0 | -1 | 0 | -2
C=Cc1c(C)c2cc3[nH]c(cc4nc(cc5nc(cc1[nH]2)C(C)=C5CCC(=O)O)C(CCC(=O)O)=C4C)c(C)c3C=C | 55*! | -33 | -2 | 3 | 7 | -11
NC(=O)N/N=C/c1c(O)ccc2oc3c(c12)CCCC3 | -4 | -5 | 0 | 3 | 1 | 0
CC1C/C(=N\NC(=O)c2ccc([N+](=O)[O-])cc2)CC(C)(C)C1 (stereo unspecified) | -7 | 72* | 5 | -3 | 7 | -3
Cc1cc(=O)oc(C)c1C(=O)Nc1ccc2ncccc2c1 | -32 | -64 | 78* | 1 | -9 | 74*
CCOC(=O)c1cc(-c2c(Cl)cccc2Cl)no1 | 3 | -9 | -2 | -3 | 2 | -7
Cn1c(=O)oc2cc(S(=O)(=O)NCCC(=O)NCc3ccc(F)cc3)ccc21 | -14 | 99* | 2 | -3 | 1 | -9
Oc1cccc(C=NN=C2c3ccccc3-c3ccccc32)c1 | -4 | 9 | 1 | . | -1 | -8
COc1cccc(N=C2NC(=O)/C(=C/c3cc([N+](=O)[O-])ccc3O)S2)c1 | -21 | -74 | 38 | 1 | -12 | 18
CN(/N=C/c1ccc(N(C)C)cc1)C1=NS(=O)(=O)c2ccccc21 | -12 | -9 | 22 | 5 | -1 | 61*
Cc1ccccc1CNC(=O)c1ccccc1C | -2 | 6 | 0 | -4 | 3 | -1
Cc1[nH]nc2c1C(c1ccc(F)cc1)C(C#N)=C(N)O2 (stereo unspecified) | -3 | -6 | -1 | 8 | 1 | 2
Cc1ccc(N(C(=O)Cn2nnc(-c3cccs3)n2)C(C(=O)NC2CCCC2)c2ccncc2)cc1 (stereo unspecified) | -7 | 21 | 4 | -5 | 4 | 8
COc1cc(/C=C2\SC(=O)N(c3ccccc3Cl)C2=O)cc([N+](=O)[O-])c1O | 9 | 88* | -1 | . | 6 | -3
COc1cc(CCc2ccccc2)c(C(=O)O)c(O)c1C/C=C(/C)CCC=C(C)C | -3 | 72* | 24 | . | 8 | -5
CC1(C)Cc2c(sc3[nH]c(=O)n(CC(=O)NCC4CCCO4)c(=O)c23)CO1 (stereo unspecified) | -6 | 84* | 1 | 1 | 3 | 6
O=C(C[n+]1ccc(/C=N/O)cc1)N1CCCCC1 | 6 | 13 | 3 | -1 | 9 | 0
COc1ccc(C2c3ccc(O)cc3Oc3ncn(Cc4ccccc4)c(=N)c32)cc1OC (stereo unspecified) | -60 | 1 | 0 | -1 | -15 | 44*
Cc1ccccc1N=C1NC(=O)CC(c2ccccc2)S1 (stereo unspecified) | -3 | 16 | 0 | -2 | 3 | -7
SMILES | Cardiac RTF inh | CRFR2-BP antag | CRFR2-BP ag | IDE inh | IDE cell activ | cardiac RTF act
O=C(Nc1ccc(OCC(F)(F)C(F)F)c(C(F)(F)F)c1)c1ccccc1O | -7 | 10 | 60* | -2 | 0 | -2
Cc1cc(C)c(OCC(=O)Nc2ccccc2N2CCCCC2)c(C)c1 | 1 | -3 | 2 | -1 | -1 | -10
O=C(O)c1ccc2nc(-c3ccccc3)c(-c3ccccc3)nc2c1 | -2 | 19 | -1 | 7 | 1 | -5
Cc1ncsc1C(=O)N1CCCC(C(=O)c2ccc3ccccc3c2)C1 (stereo unspecified) | -1 | 60* | 1 | 3 | 2 | -2
C[C@H](O)[C@@H]1C(=O)N2CCc3ccc(N4CCN(C)CC4)cc3[C@@H]2C[C@@H]1N(C)C(=O)c1ccco1 | . | 2 | 0 | . | . | .
Cc1ccc2nc(N(CCCN(C)C)C(=O)COc3ccc(Cl)cc3)sc2c1 | -5 | -31 | 4 | 0 | 22* | 0
Cc1ccc(C(=O)NNC(=S)NC(=O)c2ccccc2)cc1 | -4 | -41 | 138* | 2 | 3 | 3
NC(=O)c1ccc(NCCc2ccccc2)c([N+](=O)[O-])c1 | 2 | -5 | 0 | -2 | 7 | 3
COc1ccc(NC(=O)CSc2nnc(C)c3ccccc23)cc1 | -3 | 6 | 0 | -4 | -7 | 4
N#Cc1ccccc1Sc1ccccc1N | -2 | 57* | -7 | 0 | 0 | -2
CC(C)N(C(=O)C[n+]1ccsc1N)c1ccccc1 | -4 | 59* | -2 | -6 | -2 | -2
O=[N+]([O-])c1ccc(N/N=C/C=C/c2ccco2)cc1 | -22 | -57 | 95* | 6 | -15 | 12
Cc1cc(C)nc(/N=C(\N)Nc2ccc(OCc3ccccc3)cc2)n1 | -11 | 14 | 124* | 1 | -1 | 3
O=C(O)CN1C(=O)COc2ccc(S(=O)(=O)N3CCCCCC3)cc21 | -7 | -8 | -1 | 2 | 2 | -3
O=C(NCCO)c1c(O)c2cccc3c2n(c1=O)CC3 | -13 | 56* | 8 | -2 | 0 | 9
CCOc1cc(/C=N/NC(=O)C(C)Sc2ccccc2)ccc1O (stereo unspecified) | -4 | 15 | -2 | 4 | -4 | -4
Cc1cccc(NS(=O)(=O)c2c(C)[nH]c(C)c2C(=O)N2CCCC2)c1 | -11 | 4 | 0 | 8 | 4 | -2
COc1ccc(CNC(=O)Nc2cccs2)cc1OC | -13 | 62* | 0 | 6 | 4 | -3
COc1ccc(OC)c(C2C(C(C)=O)=C(C)Nc3ncnn32)c1 (stereo unspecified) | -9 | 3 | -3 | 3 | 0 | -2
